# In PubChem BioAssay (NCI):
# The panel holds about 83,000 compounds, 20% with a hit somewhere; the sample as a whole holds those more often.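 Cells were grown in 96-well plates and exposed to the test compound at a single concentration for 48 hours; results are reported as percent growth, with values below 10 considered active.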 Active and inactive are the calls of the source.
# Test system: HL-60(TB) leukemia
# Test: NCI-60 one-dose screen, 48 h (100 = growth as untreated, 0 = no growth, -100 = all killed)
# Conditions: 10 µM unless noted
row,SMILES,growth
1,O=C(N/N=C(\CS(=O)(=O)c1ccccc1)c1cc2cc(Br)ccc2oc1=O)c1ccccc1,119% (inactive)
2,CN1C(=O)N(C)C2(c3ccccc3)N(CC(=O)Nc3ccccc3O)C(=O)NC12c1ccccc1 (centres undefined),98.9% (inactive)
3,O=C(N/N=C/c1ccccc1O)c1ccccc1,11.4% (inactive)
4,C=CCS(C)(=O)=O,104% (inactive)
5,Cc1[nH]c(C2CC(c3ccc(C(F)(F)F)c(F)c3)=NN2c2ccccc2)c(C)c1C(=O)NCC(F)(F)F (centres undefined),87.6% (inactive)
6,COc1cccc(NC(=O)Nc2ccc(Nc3ncnc4[nH]c(C)c(C)c34)cc2)c1,104% (inactive)
7,COc1cc(/C=C/C(=O)C(C(=O)/C=C/c2ccc(OC(=O)CCNc3nnc(C)s3)c(OC)c2)C(=O)CCNc2nnc(C)s2)ccc1OC(=O)CCNc1nnc(C)s1,-40.1% (active)
8,O=C(Nc1ccc2ncsc2c1)c1csc(Nc2ccc3[nH]ncc3c2)n1,9.68% (active)
9,COc1cc(-c2cc3ncccc3c3nc(OCCN(C)C)c4cccnc4c23)cc(OC)c1OC,36.9% (inactive)
10,O=C(N/N=C/c1ccc(Cl)cc1)c1ccc(Cc2n[nH]c(=O)c3cccnc23)cc1,100% (inactive)
11,Cn1cc(/C=C2/C(=O)Nc3ccccc32)c2ccccc21,85.8% (inactive)
12,Nc1cccc2c1C(=O)c1cccc(NC(=O)c3ccccc3)c1C2=O,1.36% (active)
13,O=C(O)/C(=C/c1ccc(O)cc1)c1ccccc1,96% (inactive)
14,COc1ccc(-c2nnc(COc3ccc(NC(=O)Nc4cccc(C(F)(F)F)c4)cc3F)o2)cc1,4.03% (active)
